Assay outcomes (PubChem BioAssay)
TrxR1 inh = inhibitors of rat thioredoxin reductase 1 | O89049 | recombinant rTrxR1, NADPH fluorescence consumption, selenite substrate | Potency, µM (titrated, usually from 114 µM), for the others: at the top dose activity change, negative = inhibition, actives largely listed as inhibitors | 390,000 compounds, 1% hits; further: potency means the concentration at half of the fitted maximal effect; on the % scale 0 is the no-effect control and ±100 the full control effect; nearly all actives have a fitted effect of over 65% in size
Target sequence (O89049 whole entry, looked up): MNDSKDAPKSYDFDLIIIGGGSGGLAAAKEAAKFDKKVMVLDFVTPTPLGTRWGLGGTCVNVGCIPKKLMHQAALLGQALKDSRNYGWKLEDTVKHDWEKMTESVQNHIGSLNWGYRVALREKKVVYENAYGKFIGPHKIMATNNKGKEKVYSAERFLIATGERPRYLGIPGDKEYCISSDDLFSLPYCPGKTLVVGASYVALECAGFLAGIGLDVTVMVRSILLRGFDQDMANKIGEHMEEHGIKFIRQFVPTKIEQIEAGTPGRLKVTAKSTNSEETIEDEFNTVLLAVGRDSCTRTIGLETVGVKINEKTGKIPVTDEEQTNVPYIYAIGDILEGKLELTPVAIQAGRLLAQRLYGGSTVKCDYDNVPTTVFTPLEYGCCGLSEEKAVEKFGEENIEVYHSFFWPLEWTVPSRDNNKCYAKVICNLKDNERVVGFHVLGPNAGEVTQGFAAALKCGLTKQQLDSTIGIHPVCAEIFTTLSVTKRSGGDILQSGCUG
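Rat TrxR1 (90 nM in the dispensed reagent) was pre-reduced with 400 uM NADPH for 5 min at room temperature, then incubated with compound for 15 min. After 400 uM selenite was added, NADPH fluorescence (Ex 340/Em 450 nm) was followed for 8 min.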
IL2 activator = activates IL-2 in a cell-based reporter assay; IL-2 activation reporter assay, cell-based qHTS; stimulated with anti-CD3/CD4/CD28 beads; in transgenic mouse T cells; activation, % (series mostly up to about 46 µM); 360,000 compounds, 0.065% hits; AID 652025; in the data active means activation above about 50%; inconclusive means mostly about 30% to 49%; further: 0% is about no effect
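Unstimulated transgenic mouse T cells, 750 per well, received compound and, after 60 minutes, anti-CD3/anti-CD4 bead plus anti-CD28 stimulation. EGFP and DsRed were quantified after 18 hours.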
TrxR1 substrate = is turned over as a substrate by rat TrxR1; O89049; purified TrxR1 substrate turnover, NADPH consumption readout; Potency, µM (top dose mostly 114 µM), inactives show top-dose activity change, negative = substrate turnover; 390,000 compounds, 0.01% hits; further: potency means the concentration at half of the fitted maximal effect; on the % scale 0 is the no-effect control and ±100 the full control effect; nearly all actives have a fitted effect of over 50% in size
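Rat TrxR1, dispensed at 90 nM, was prereduced with 400 uM NADPH (final) for 5 min at ~22 deg C, then incubated with compound 15 min before 400 uM selenite. A first-read NADPH fluorescence drop versus no-compound background flagged substrates.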
Giardia killer = kills Giardia lamblia; Giardia lamblia trophozoite viability; activity change, % at 7.66 µM, hits read low; 340,000 compounds, 0.15% hits; in the data active means activity change below about -80%; inconclusive means between about -30% and that limit;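 further: parasites exposed to compound for two days anaerobically before the ATP read; on the % scale 0 is the no-effect control and ±100 the full control effect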
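Anaerobic 48 hrs incubation at 37 deg C of 100 trophozoites/well with test compounds; ATPLite 1-Step luminescence, 15-30 min RT, reports cellular ATP as viability.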
mIDH1 inhibitor = blocks human mutant IDH1 R132H enzyme; O75874; IDH1-R132H enzyme, NADPH consumption, diaphorase/resazurin fluorescence; Potency, µM (series often up to 76.6 µM), without a hit: top-dose activity change, negative = inhibition, hits mostly inhibitors; 390,000 compounds, 0.093% hits; further: potency means the concentration at half of the fitted maximal effect; on the % scale 0 is the no-effect control and ±100 the full control effect; nearly all actives have a fitted effect of over 65% in size
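IDH1-R132H (0.5 ug/mL dispensed) in pH 7.5 Tris buffer was preincubated 30 min with compound, then given a substrate mix of 0.016 mM NADPH and 2 mM alpha-KG for 80 min at room temperature; remaining NADPH was read by diaphorase/resazurin fluorescence.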
BRCA1 expr act = activators of BRCA1 expression. MCF7-BRCA1-FFLuc reporter, luminescence, 48 h; response scale: scaled: vehicle 0%, 10 µM genistein 100%. Potency, µM (titrated, usually from 46.1 µM), for the others: at the highest dose activation, hits mostly activators. 380,000 compounds, 1.1% hits. AID 624202; further: potency means the concentration at half of the fitted maximal effect; nearly all actives have a fitted effect of over 80% in size
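Reporter cells (MCF7, BRCA1 promoter-firefly luciferase) received library compounds across a concentration series for 48 h. End-point luminescence was measured and concentration-effect curves derived after normalization.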
Starred values were filed as active, the others as inactive; i = inactive; ? = inconclusive; · = no result given; [ ] = another dose, or the depositor's remark. This is a sample that favours compounds with a hit; in the whole collection about 2.2% have one here. Unless noted, the call rests on the fitted dose curve; in most records, active means well fitted curve in the direction sought with a large enough effect; inconclusive means small, poorly fitted or top-dose-only effect, or another doubt; inactive means no such curve, though single readings can be large; an effect the other way counts as inactive or inconclusive.

SMILES | TrxR1 inh | IL2 activator | TrxR1 substrate | Giardia killer | mIDH1 inhibitor | BRCA1 expr act
O=C(/C=C/c1ccco1)NCC(=O)N/N=C/c1ccc(Cl)cc1 | -21% | 0 | 1% | -24 | -16% | -9%
O=C(NCCc1cccs1)c1cccs1 | 21%[57.1 µM] | -1 | -9%[57.1 µM] | 10 | 5% | 6.3µM*
Cc1c(C(=S)Nc2ccccc2)cnn1-c1ccccc1 | -15% | -4 | -11% | 8 | 6% | 7.9µM*
Cc1ccc(N/N=C/c2ccncc2)cc1 | 8% | 0 | 1% | 39 | -2% | 6.3µM*
COc1ccc(C2c3c(-c4ccc(F)cc4)n[nH]c3C(=O)N2c2ccccc2)cc1OC (configuration not stated) | -1% | · | 2% | · | 3% | ·
CN(C1=C(NC(=O)c2ccccc2)C(=O)c2ccccc2C1=O)C1CCS(=O)(=O)C1 (configuration not stated) | 50µM* | -1 | -3% | -21 | 28% | -67%
CCc1ccccc1NC(=O)c1cccc(NC(=O)/C=C/c2ccco2)c1 | ? | 2 | -12% | -15 | 5% | 40%
O=C(Nc1ccc2c(c1)OCO2)c1ccccn1 | -18% | 2 | -5% | -27 | -8% | ?
CCc1ccc(-n2nc(CO)c(C(=O)NCCCCc3ccccc3)n2)cc1 | ? | · | 5% | · | -6% | ·
Cc1cc(C)nc(Sc2ccc([N+](=O)[O-])cc2[N+](=O)[O-])n1 | 10µM* | 1 | -15% | 12 | 1% | -76%
COc1cc(OC)c(NC(=O)c2cc(C(C)=O)n3ccccc23)cc1Cl | 15%[57.1 µM] | · | 3%[57.1 µM] | · | 7% | ·
Oc1cc(O)c(CN2CCOCC2)cc1CN1CCOCC1 | 11µM* | -4 | -4% | -18 | 1% | 7%
CCOc1cc(/C=C2\C(=O)ON=C2c2ccccc2)ccc1OC | 18µM* | -3 | 1% | 6 | -16% | -26%
COc1ccccc1NC(=O)c1ccc(-c2nc(COc3ccc(C)cc3)c(C)o2)cc1 | 25% | · | 5% | · | 15% | ·
O=C(NCCc1ccccc1)Nc1ccc(Cl)cc1 | -21% | 0 | -14% | 4 | 3% | 5µM*
Cc1occc1-c1nnc(SCC(=O)Nc2nc(C(C)(C)C)cs2)o1 | 15% | -2 | 1% | 2 | 2% | 36%
COc1cccc(NC(=O)c2ccc(-c3ccccc3[N+](=O)[O-])o2)c1 | 16µM* | 1 | -7%[57.1 µM] | 7 | 5% | ?
C/C(=N\OC(=O)c1ccc(Cl)cc1)c1sc(-c2ccccc2)nc1C | 5% | -6 | 17% | 10 | 6% | 4µM*
COc1cccc2cc(CC(=O)c3ccc(C)c(C)c3)c(=O)oc12 | 16% | 0 | -3% | -4 | 0% | 11µM*
COc1cccc2oc3ccc(C#CC4(N)CCCCC4)cc3c(=O)c12 | 12% | 0 | 28% | 8 | -7% | 7.9µM*
N#CC(C#N)=Cc1ccc(OCC(=O)N2CCOCC2)cc1 | 16µM* | 2 | -5% | 23 | 2% | 0%
COc1cccc(/C=N/n2nnnc2N)c1 | 34% | 2 | 16% | 1 | -4% | -18%
COc1ccc(/C=C2/C(=O)ON=C2c2ccccc2)cc1OC | 32µM* | 2 | 7% | 8 | -2% | -14%
Cc1cc(C)nc(SCC(=O)Nc2ccc(Br)cn2)n1 | 23%[57.1 µM] | 0 | 7% | 6 | 4% | -11%
O=C(c1ccccc1)c1ccc(N2CCOCC2)cc1 | ? | 0 | -19% | -9 | 3% | ?
SMILES | TrxR1 inh | IL2 activator | TrxR1 substrate | Giardia killer | mIDH1 inhibitor | BRCA1 expr act
O=C(Nc1ccc2c(c1)OCO2)c1ccc(=O)[nH]n1 | 8% | -1 | 2% | 40 | 0% | 11µM*
CC(C)Sc1ncc(Cl)c(C(=O)Nc2nnc(C(C)C)s2)n1 | 15% | · | -2% | · | -13% | ·
Cc1cccc(OCCC(=O)NO)c1 | 11% | · | 4% | · | · | -4%
CC1CCCN(c2cc(N(C)CCO)c([N+](=O)[O-])c3nonc23)C1 (configuration not stated) | -10%[57.1 µM] | -3 | -13%[57.1 µM] | 7 | 8% | 4%
C/C(=N/NC(=O)C(O)(c1ccccc1)c1ccccc1)c1ccc([N+](=O)[O-])o1 | ? | 0 | 13%[57.1 µM] | -90* | 7% | -74%
CCOC(=O)c1nnc2cc(-c3ccccc3)nn2c1C | 11%[57.1 µM] | 0 | -6% | -3 | 1% | 6.3µM*
COc1ccc(CC(=O)NO)cc1 | 9% | · | 4% | · | · | 0%
COc1ccccc1-c1nc(COc2ccc(Cl)cc2Cl)no1 | 21%[57.1 µM] | 3 | -21%[57.1 µM] | -11 | 2% | 4.5µM*
CCOc1ccc(NC(=O)Cn2cc(C(=O)c3ccc(CC)cc3)c(=O)c3ccc(C)nc32)cc1 | 14%[57.1 µM] | · | 0%[57.1 µM] | · | -8% | ·
CN(C)c1ccc(/C=N/N(CCC(=O)NC(C)(C)C)C2=NS(=O)(=O)c3ccccc32)cc1 | -2% | 1 | -8% | 5 | -5% | 15%
COc1ccccc1N1CCN(C(=O)c2cnc(N3CCCCC3)c3ccccc23)CC1 | 22%[57.1 µM] | · | 3%[57.1 µM] | · | -9% | ·
CC(=O)c1ccc(NC(=O)CCCC(=O)c2ccccc2)cc1 | 30% | -1 | 7% | 42 | -11% | 19%
Cc1ccc(Cc2nc3ccccc3nc2SCC(=O)N2CCCCC2C)cc1 (configuration not stated) | 11%[57.1 µM] | · | -5%[57.1 µM] | · | 4% | -49%
COc1ccc(-c2nc(CS(=O)CC(=O)NC3CCCCC3)c(C)o2)cc1 (configuration not stated) | -8% | -1 | 4% | -10 | -6% | 3%
Cc1cc(-c2onc(C)c2C(=O)N/N=C/c2ccccc2)no1 | 27% | 0 | 6% | 6 | 6% | -18%
Cc1ccnc(NC(=O)CCCc2ccccc2)c1 | -14% | 0 | -9% | 1 | 3% | 11µM*
N#Cc1cnc2nc(SCc3ccccc3)nn2c1 | -21% | -1 | 3% | -10 | 4% | 3.5µM*
CC(=O)Nc1ccc(C(=O)CSc2nnnn2C)cc1 | 0% | -1 | 3% | 11 | 7% | 44%
COc1cccc(NC(=O)CSc2nnc(-c3ccco3)c(-c3ccco3)n2)c1 | 7.1µM* | -4 | -5% | 4 | 5% | -14%
Cc1cccc(CN2CC34C=CC(CC3S2(=O)=O)O4)c1 (configuration not stated) | -2% | · | 2% | 3 | · | ·
CN(c1ncnc2c1c(-c1ccccc1)cn2-c1ccc(F)cc1)C1CCCCC1 | -3%[57.1 µM] | · | -9%[57.1 µM] | · | -16% | ·
COc1cc(C2CC(c3cccs3)=NN2C(=O)CCl)ccc1OC(F)F (configuration not stated) | 7.9µM* | -6 | 6% | -6 | 8% | -91%
Clc1ccc2c(N/N=C/c3ccc(Br)cc3)ccnc2c1 | -3% | -4 | -8% | -96* | -8% | -50%
CCOc1c(CC2C(=O)Nc3ccc(Br)cc32)cccc1OC (configuration not stated) | -11% | · | -10% | · | 28% | ·
CCN(c1ccccc1)c1nnc(NC(=O)Nc2cccc(Br)c2)s1 | 1% | · | -4% | · | -2% | ·
